In PubChem BioAssay AID1159580 (chemical genetic matrix, 2015):
Several values for one entry are separate records, joined by “and”; a condition that tells them apart may be missing. Identical values can stand only once. Among all 5,500 compounds or so, about 2,000 (36%) were called active. About 18% were inconclusive and are not listed. Cut-off read from the data, not from the text of the source: active = normalized growth mostly below about 0.91 (no sharp cut-off); inconclusive = no clear call, values can overlap the other calls; inactive = mostly above about 0.92. This is one part of the list.

Assay: chemical genetic growth profiling, strain panel (AID 1159580);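 note: tested at 20 µM; growth read once vehicle control cultures reached saturation at 30 °C; 1 = growth at the plate median or of vehicle wells; lower values mean less growth of the strain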
Conditions: S. cerevisiae deletion strains, growth OD

Measured: normalized growth

CNC[C@H](O)c1cccc(O)c1
inactive: locus YAL013W, strain DEP1, stronger effect = lower value 1.01 | locus YAL021C, strain ccr4, stronger effect = lower value 0.979 | locus YAL026C, strain drs2, stronger effect = lower value 0.997 | locus YAL030W, strain snc1, stronger effect = lower value 0.986 | locus YBL061C, strain skt5, stronger effect = lower value 0.988 | locus YBR009C, strain hhf1, stronger effect = lower value 0.995 | locus YBR021W, strain FUR4, stronger effect = lower value 1 | locus YBR023C, strain chs3, stronger effect = lower value 0.986 | locus YBR171W, strain sec66, stronger effect = lower value 0.98 | locus YBR229C, strain ROT2, stronger effect = lower value 1.01 | locus YBR231C, strain swc5, stronger effect = lower value 0.967 | locus YBR279W, strain paf1, stronger effect = lower value 0.991 | locus YCL011C, strain gbp2, stronger effect = lower value 1 | locus YCL016C, strain dcc1, stronger effect = lower value 0.983 | locus YCL029C, strain bik1, stronger effect = lower value 1.02 | locus YCL069W, strain vba3, stronger effect = lower value 0.991 | locus YCR088W, strain abp1, stronger effect = lower value 0.986 | locus YDL005C, strain med2, stronger effect = lower value 0.968 | locus YDL035C, strain GPR1, stronger effect = lower value 1.01 | locus YDL040C, strain nat1, stronger effect = lower value 0.984 | locus YDL074C, strain BRE1, stronger effect = lower value 1.01 | locus YDL101C, strain DUN1, stronger effect = lower value 1.01 | locus YDL134C, strain PPH21, stronger effect = lower value 1.01 | locus YDL185W, strain tfp1, stronger effect = lower value 1.02 | locus YDL192W, strain arf1, stronger effect = lower value 1.02 | locus YDR001C, strain nth1, stronger effect = lower value 0.991 | locus YDR069C, strain doa4, stronger effect = lower value 0.982 | locus YDR101C, strain arx1, stronger effect = lower value 1.02 | locus YDR137W, strain rgp1, stronger effect = lower value 0.966 | locus YDR150W, strain NUM1, stronger effect = lower value 1.01 | locus YDR159W, strain sac3, stronger effect = lower value 0.981 | locus YDR162C, strain NBP2, stronger effect = lower value 1.01 | locus YDR195W, strain ref2 0.91 | locus YDR297W, strain sur2, stronger effect = lower value 0.981 | locus YDR318W, strain mcm21, stronger effect = lower value 1.02 | locus YDR334W, strain swr1, stronger effect = lower value 0.982 | locus YDR335W, strain msn5, stronger effect = lower value 0.99 | locus YDR388W, stronger effect = lower value 1.01 | locus YDR392W, strain spt3, stronger effect = lower value 1 | locus YDR502C, strain sam2, stronger effect = lower value 1.01 | locus YEL003W, strain gim4, stronger effect = lower value 0.989 | locus YEL037C, strain rad23, stronger effect = lower value 0.984 | locus YEL061C, strain CIN8 (second series), stronger effect = lower value 0.99 | locus YEL061C, strain CIN8, stronger effect = lower value 1.01 | locus YER015W, strain faa2, stronger effect = lower value 0.969 | locus YER016W, strain bim1, stronger effect = lower value 0.981 | locus YER110C, stronger effect = lower value 1.02 | locus YER111C, strain swi4, stronger effect = lower value 0.988 | locus YER155C, strain BEM2 (second series), stronger effect = lower value 0.953 | locus YER155C, strain BEM2, stronger effect = lower value 1 | locus YER167W, strain BCK2, stronger effect = lower value 1.01 | locus YFR010W, strain ubp6, stronger effect = lower value 0.976 | locus YGL078C, strain dbp3, stronger effect = lower value 1.01 | locus YGL086W, strain mad1, stronger effect = lower value 1 | locus YGL167C, strain pmr1, stronger effect = lower value 0.983 | locus YGL173C, strain kem1, stronger effect = lower value 0.955 | locus YGL227W, strain vid30, stronger effect = lower value 0.971 | locus YGL240W, strain doc1, stronger effect = lower value 0.95 | locus YGL248W, strain PDE1, stronger effect = lower value 1 | locus YGL253W, strain hxk2, stronger effect = lower value 1.01 | locus YGR078C, strain PAC10, stronger effect = lower value 0.996 | locus YGR135W, strain pre9, stronger effect = lower value 1 | locus YGR229C, strain SMI1, stronger effect = lower value 0.992 | locus YGR252W, strain gcn5, stronger effect = lower value 0.989 | locus YHR013C, strain ard1, stronger effect = lower value 0.982 | locus YHR027C, strain rpn1, stronger effect = lower value 0.99 | locus YHR030C, strain SLT2, stronger effect = lower value 1 and 1.01 | locus YHR079C, strain IRE1 (second series), stronger effect = lower value 1.02 | locus YHR079C, strain IRE1, stronger effect = lower value 1.03 | locus YHR094C, strain hxt1, stronger effect = lower value 1.02 | locus YHR129C, strain ARP1, stronger effect = lower value 1.01 | locus YHR142W, strain chs7, stronger effect = lower value 1 | locus YHR200W, strain rpn10, stronger effect = lower value 1.02 | locus YIL066C, strain RNR3, stronger effect = lower value 1.01 | locus YIL073C, strain SPO22, stronger effect = lower value 1.04 | locus YIL125W, strain kgd1, stronger effect = lower value 1.01 | locus YIR030C, strain dcg1, stronger effect = lower value 1.01 | locus YJL092W, strain hpr5, stronger effect = lower value 0.977 | locus YJL095W, strain BCK1 (second series), stronger effect = lower value 0.98 | locus YJL095W, strain BCK1, stronger effect = lower value 1.01 and 1.02 | locus YJL115W, strain asf1, stronger effect = lower value 0.976 | locus YJL129C, strain trk1, stronger effect = lower value 0.977 | locus YJL134W, strain LCB3, stronger effect = lower value 1 | locus YJL154C, strain vps35, stronger effect = lower value 0.987 | locus YJL164C, strain tpk1, stronger effect = lower value 0.985 | locus YJL166W, strain qcr8, stronger effect = lower value 0.956 | locus YJL168C, strain set2, stronger effect = lower value 1.02 | locus YJL187C, strain SWE1 (second series), stronger effect = lower value 1.01 | locus YJR043C, strain POL32, stronger effect = lower value 0.996 | locus YJR066W, strain TOR1, stronger effect = lower value 0.969 | locus YJR075W, strain HOC1, stronger effect = lower value 1
